Experimental data taken from PubChem BioAssay AID1159580 (chemical genetic matrix, 2015).
Screen size: about 5,500 compounds; about 2,000 (36%) were called active. Another 18% or so got no clear call; they are omitted. Cut-off read from the data, not from the text of the source: active = normalized growth mostly below about 0.91 (no sharp cut-off); inconclusive = no clear call, values can overlap the other calls; inactive = mostly above about 0.92. This is one part of the list.

Experiment: chemical genetic growth profiling, strain panel (AID 1159580);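 note: tested at 20 µM; growth read once vehicle control cultures reached saturation at 30 °C; 1 = growth at the plate median or of vehicle wells; lower values mean less growth of the strain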
Details: growth OD
[1] = S. cerevisiae deletion strains, locus YAL013W, strain DEP1, active compounds read low
[2] = S. cerevisiae deletion strains, locus YDR150W, strain NUM1, active compounds read low
[3] = S. cerevisiae deletion strains, locus YGR078C, strain PAC10, active compounds read low
[4] = S. cerevisiae deletion strains, locus YHR030C, strain SLT2, active compounds read low
[5] = S. cerevisiae deletion strains, locus YJR075W, strain HOC1, active compounds read low
[6] = S. cerevisiae deletion strains, locus YMR263W, strain SAP30, active compounds read low
[7] = S. cerevisiae deletion strains, locus YNL153C, strain GIM3, active compounds read low
[8] = S. cerevisiae deletion strains, locus YNL322C, strain KRE1, active compounds read low
[9] = S. cerevisiae deletion strains, locus YPL241C, strain CIN2, active compounds read low

Measured: normalized growth

O=C(O)c1ccccc1Nc1cccc(OCc2ccc3ccccc3n2)c1
inactive: [1] 0.996 | S. cerevisiae deletion strains, locus YAL040C, strain CLN3, active compounds read low 0.932 | S. cerevisiae deletion strains, locus YCL061C, strain MRC1 (second series), active compounds read low 0.997 | [2] 1 | S. cerevisiae deletion strains, locus YDR363W, strain ESC2, active compounds read low 1 | S. cerevisiae deletion strains, locus YER002W, strain NOP16, active compounds read low 1.01 | [3] 0.967 | [4] 1.03 | S. cerevisiae deletion strains, locus YHR079C, strain IRE1, active compounds read low 1.03 | S. cerevisiae deletion strains, locus YJL095W, strain BCK1, active compounds read low 1.05 | S. cerevisiae deletion strains, locus YJR066W, strain TOR1, active compounds read low 0.968 | [5] 1.01 | S. cerevisiae deletion strains, locus YLR113W, strain HOG1, active compounds read low 1.01 | [6] 0.999 | S. cerevisiae deletion strains, locus YMR307W, strain GAS1, active compounds read low 1.04 | S. cerevisiae deletion strains, locus YNL128W, strain TEP1, active compounds read low 0.957 | [7] 1.04 | S. cerevisiae deletion strains, locus YNL175C, strain NOP13, active compounds read low 0.94 | S. cerevisiae deletion strains, locus YNL183C, strain NPR1, active compounds read low 0.981 | S. cerevisiae deletion strains, locus YNL197C, strain WHI3, active compounds read low 0.934 | S. cerevisiae deletion strains, locus YNL224C, strain SQS1, active compounds read low 0.95 | [8] 1.02 | S. cerevisiae deletion strains, locus YOR083W, strain WHI5 (second series), active compounds read low 0.959 | S. cerevisiae deletion strains, locus YOR231W, strain MKK1, active compounds read low 1.02 | [9] 0.989 | S. cerevisiae deletion strains, locus YPL256C, strain CLN2, active compounds read low 1.02

O=C(Nc1ccc(C(F)(F)F)cc1)Nc1ccccc1C(=O)O
inactive: [1] 0.975 | S. cerevisiae deletion strains, locus YBR229C, strain ROT2, active compounds read low 0.993 | S. cerevisiae deletion strains, locus YCL061C, strain MRC1, active compounds read low 0.967 | S. cerevisiae deletion strains, locus YDL101C, strain DUN1, active compounds read low 0.994 | S. cerevisiae deletion strains, locus YDL134C, strain PPH21, active compounds read low 0.989 | [2] 0.972 | S. cerevisiae deletion strains, locus YEL061C, strain CIN8, active compounds read low 1.01 | [3] 0.984 | S. cerevisiae deletion strains, locus YGR229C, strain SMI1, active compounds read low 0.975 | [4] 0.99 | S. cerevisiae deletion strains, locus YHR087W, strain rtc3, active compounds read low 0.994 | S. cerevisiae deletion strains, locus YJR043C, strain POL32, active compounds read low 0.981 | [5] 0.979 | S. cerevisiae deletion strains, locus YKL190W, strain CNB1, active compounds read low 0.989 | S. cerevisiae deletion strains, locus YLR039C, strain RIC1, active compounds read low 1.01 | S. cerevisiae deletion strains, locus YLR058C, strain SHM2 (second series), active compounds read low 0.979 | S. cerevisiae deletion strains, locus YLR085C, strain ARP6, active compounds read low 1 | S. cerevisiae deletion strains, locus YLR262C, strain YPT6, active compounds read low 0.935 | S. cerevisiae deletion strains, locus YML094W, strain GIM5, active compounds read low 1 | S. cerevisiae deletion strains, locus YMR219W, strain ESC1, active compounds read low 0.971 | [6] 0.991 | [7] 0.977 | S. cerevisiae deletion strains, locus YNL298W, strain CLA4 (second series), active compounds read low 0.96 | [8] 0.971 | S. cerevisiae deletion strains, locus YNR030W, strain Alg12, active compounds read low 1 | S. cerevisiae deletion strains, locus YOL006C, strain TOP1, active compounds read low 0.939 | S. cerevisiae deletion strains, locus YPL055C, strain LGE1, active compounds read low 0.996 | [9] 0.977 | S. cerevisiae deletion strains, locus YPR135W, strain CTF4, active compounds read low 0.949 | S. cerevisiae strains, strain wild type, active compounds read low 0.968
